By AC50 is commonly meant the concentration at which the activity in the assay is half-maximal.

Results filed as inconclusive are left out. Some structures have more than one record in an assay (separate samples or runs), and their calls can disagree. Active and inactive are the calls of the source. The calls were made as follows, unless noted: active = hit-call score of the fitted dose curve at least 0.9, where 1 is the maximum; inactive = score below 0.9.

Assay [1] can be described thus: ATG_Sox_CIS: Attagene CIS-FACTORIAL HepG2 Assay for human SRY-box transcription factor (SOX) (AID 2282960). The conditions noted are these: HepG2 Attagene cis-factorial SOX reporter, mRNA; actives raise or lower the signal. The essentials: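 Cells were transfected with reporter constructs under cis-regulatory promoters, then exposed to chemicals for 24 h. Reporter transcripts were quantified by fluorescence after RT-PCR and capillary electrophoresis; activity was fitted in both directions against DMSO.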

Assay [2] concerns the target Transcription factor Sp1 (Homo sapiens) (UniProt P08047). The assay can be described thus: ATG_Sp1_CIS: Attagene CIS-FACTORIAL HepG2 Assay for human Specificity Protein 1 (Sp1) (AID 2282961). The conditions noted are these: HepG2 Sp1 cis-reporter transcription, actives raise or lower the signal. In outline: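 Measures mRNA induction of an Sp1-linked reporter in HepG2 cells 24 h post-dosing. Multiplexed reporters read by RT-PCR and capillary electrophoresis; DMSO serves as negative control and baseline.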

Assay [3] can be described thus: ATG_SREBP_CIS: Attagene CIS-FACTORIAL HepG2 Assay for human Sterol Regulatory Element Binding (SREBP) (AID 2282962). The conditions noted are these: HepG2 Attagene cis-factorial SREBP reporter, mRNA; actives raise or lower the signal. In outline: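 Readout: fluorescent reporter-transcript peaks resolved by capillary electrophoresis after RT-PCR. Cells were human HepG2 carrying transfected cis-promoter reporter constructs, dosed for 24 h. Gain or loss of signal was fitted against DMSO controls.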

Assay [4] has as its target Signal transducer and activator of transcription 3 (Homo sapiens) (UniProt P40763). The assay can be described thus: ATG_STAT3_CIS: Attagene CIS-FACTORIAL HepG2 Assay for human Signal Transducer and Activator of Transcription 3 (STAT3) (AID 2282963). Conditions: HepG2, Attagene cis-factorial STAT3 reporter transcription; actives raise or lower the signal. In outline: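 Uses human liver HepG2 transiently carrying cis-regulated reporter transcription units. Following 24 h dosing, reporter mRNA induction was detected by RT-PCR and capillary electrophoresis, analysed bidirectionally versus DMSO.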

Assay [5] is described as follows: ATG_TA_CIS: Attagene CIS-FACTORIAL HepG2 Assay for human TA Basal Promoter (AID 2282964). The conditions noted are these: HepG2 Attagene CIS-factorial TA basal promoter reporter; actives raise or lower the signal. The essentials:
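Transfected HepG2, 24 h compound exposure; RNA → RT-PCR → FAM primer extension → HpaI cut → CE fluorescence. Gain/loss-of-signal fitted against DMSO negative control. Background-control readout.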

Assay [6] is described as follows: ATG_TCF_b_cat_CIS: Attagene CIS-FACTORIAL HepG2 Assay for human T-Cell-Factor with beta-catenin (TCF/b-cat) (AID 2282965). The conditions noted are these: HepG2 TCF/beta-catenin cis-reporter transcription, actives raise or lower the signal. The essentials:
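In this cis-format system, transfected HepG2 cells report endogenous transcription factor activity. Readout after 24 h exposure is reporter transcript abundance from RT-PCR and capillary electrophoresis, analysed for gain or loss of signal versus DMSO.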

Assay [7] in a line: ATG_TAL_CIS: Attagene CIS-FACTORIAL HepG2 Assay for human TAL Basal Promoter (AID 2282966).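 Also: background control endpoint measuring basal TAL promoter reporter mRNA not a specific factor.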 Conditions: HepG2 Attagene cis-factorial TAL promoter reporter; actives raise or lower the signal. In outline: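 HepG2, transient MRTU transfection, 24 h compound exposure; RNA → oligo(dT) RT → PCR → 6-FAM primer extension → HpaI digest → CE fluorescence. Bidirectional curve fit vs DMSO. Background-control readout.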

Assay [8] in a line: ATG_TGFb_CIS: Attagene CIS-FACTORIAL HepG2 Assay for human Transforming Growth Factor (TGF) (AID 2282967). The conditions noted are these: HepG2 Attagene CIS TGFb reporter, mRNA transcription; actives raise or lower the signal. In outline:
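Readout: fluorescently labeled reporter cDNA fragments resolved by capillary electrophoresis after RT-PCR. Transfected HepG2 cells dosed for 24 h; endogenous TF activity at TGFB1-linked cis element; gain or loss fitted relative to DMSO.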

In assay [9] the target is Estrogen receptor (Homo sapiens) (UniProt P03372). Description: ATG_ERa_TRANS: Attagene TRANS-FACTORIAL HepG2 Assay for human Estrogen Receptor alpha (ERa) (AID 2282970; active = hit-call score of the fitted dose curve at least 0.9, where 1 is the maximum). The conditions noted are these: HepG2 Attagene TRANS ERa GAL4 reporter, mRNA. The essentials: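 Reporter mRNA induction after 24 hours, detected by fluorescent RT-PCR and capillary electrophoresis, gives the read-out. Cells are HepG2 transiently transfected with GAL4-UAS reporter transcription units responding to chimeric NR-Gal4. Activity is taken as gain of signal over DMSO baseline.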

Assay [10] concerns the target X-box-binding protein 1 (Homo sapiens) (UniProt P17861). The assay can be described thus: ATG_Xbp1_CIS: Attagene CIS-FACTORIAL HepG2 Assay for human X-box Binding Protein 1 (XBP1) (AID 2282972). Conditions: HepG2 XBP1 cis-element reporter, Attagene multiplex; actives raise or lower the signal. In outline: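 Read-out: fluorescent reporter mRNA fragments resolved by capillary electrophoresis after RT-PCR. Human HepG2 liver cells carried transfected cis-promoter reporter units and were exposed to chemicals for 24 hours. Gain or loss of signal fitted relative to DMSO baseline.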

Assay [11] in a line: ATG_M_19_TRANS: Attagene TRANS-FACTORIAL HepG2 Assay for M19 Transcription Factor (Internal Marker) (AID 2282974; active = hit-call score of the fitted dose curve at least 0.9, where 1 is the maximum). The conditions noted are these: HepG2 Attagene TRANS-FACTORIAL M19 internal marker reporter. In outline: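 After transfection of HepG2 with GAL4-UAS-driven reporter constructs, cells are dosed for 24 h. Total RNA is reverse-transcribed, reporter sequences PCR-amplified and labelled, then HpaI-digested and sized by capillary electrophoresis.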

The target of assay [12] is Glucocorticoid receptor (Homo sapiens) (UniProt P04150). Description: ATG_GR_TRANS: Attagene TRANS-FACTORIAL HepG2 Assay for human Glucocorticoid Receptor (GR) (AID 2282978; active = hit-call score of the fitted dose curve at least 0.9, where 1 is the maximum;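 also: activators score as hits since higher reporter transcript over DMSO is fitted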). The conditions noted are these: HepG2 Attagene TRANS GR reporter, mRNA transcription. The essentials: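 Multiplexed TRANS reporter system, HepG2; 24 h exposure; RNA → oligo(dT) RT → reporter-specific PCR → 6-FAM primer extension → HpaI cut → CE fluorescence. Gain-of-signal vs DMSO.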
Glucocorticoid receptor (Homo sapiens), sequence (P04150 whole entry, looked up): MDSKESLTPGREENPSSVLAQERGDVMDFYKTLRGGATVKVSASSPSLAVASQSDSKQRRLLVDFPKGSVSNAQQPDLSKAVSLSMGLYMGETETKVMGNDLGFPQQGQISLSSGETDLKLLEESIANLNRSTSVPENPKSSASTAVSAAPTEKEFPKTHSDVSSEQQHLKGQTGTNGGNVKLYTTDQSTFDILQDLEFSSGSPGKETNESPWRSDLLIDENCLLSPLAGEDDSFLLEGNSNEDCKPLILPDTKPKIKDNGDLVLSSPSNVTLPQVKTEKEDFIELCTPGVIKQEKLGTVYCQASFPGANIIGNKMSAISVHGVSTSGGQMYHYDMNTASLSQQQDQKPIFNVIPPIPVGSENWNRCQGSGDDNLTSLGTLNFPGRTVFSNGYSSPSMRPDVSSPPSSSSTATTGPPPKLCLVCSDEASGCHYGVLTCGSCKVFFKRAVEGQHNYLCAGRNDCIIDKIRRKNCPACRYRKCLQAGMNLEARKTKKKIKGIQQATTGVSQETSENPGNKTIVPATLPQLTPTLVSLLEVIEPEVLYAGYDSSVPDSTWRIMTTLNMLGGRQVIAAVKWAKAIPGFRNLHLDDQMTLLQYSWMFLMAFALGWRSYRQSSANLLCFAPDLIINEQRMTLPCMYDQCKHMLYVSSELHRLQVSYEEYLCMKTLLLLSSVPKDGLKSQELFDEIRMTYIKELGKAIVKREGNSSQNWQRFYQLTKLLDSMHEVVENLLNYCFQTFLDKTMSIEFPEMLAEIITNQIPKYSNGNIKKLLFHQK

Assay [13] addresses Oxysterols receptor LXR-alpha (Homo sapiens) (UniProt Q13133). Description: ATG_LXRa_TRANS: Attagene TRANS-FACTORIAL HepG2 Assay for human Liver X Receptor alpha (LXRa) (AID 2282980; active = hit-call score of the fitted dose curve at least 0.9, where 1 is the maximum). The conditions noted are these: HepG2 Attagene TRANS reporter, LXRa transactivation. The essentials: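 Read-out: reporter transcript levels by RT-PCR plus capillary electrophoresis, fluorescence intensity. Transiently transfected HepG2, exogenous NR-GAL4 chimera, GAL4-UAS reporters; 24 h compound exposure. Activity = increase over DMSO negative control.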

Assay [14] addresses Oxysterols receptor LXR-beta (Homo sapiens) (UniProt P55055). Description: ATG_LXRb_TRANS: Attagene TRANS-FACTORIAL HepG2 Assay for human Liver X Receptor beta (LXRb) (AID 2282981; active = hit-call score of the fitted dose curve at least 0.9, where 1 is the maximum). Conditions: HepG2 Attagene TRANS GAL4-LXRb reporter, mRNA. The essentials:
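Liver-derived HepG2 cells transfected with Gal4-responsive reporters were dosed for 24 h. Activation was scored as rise in reporter mRNA, by RT-PCR and capillary electrophoresis, above DMSO baseline.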

In assay [15] the target is Androgen receptor (Homo sapiens) (UniProt P10275). Description: ATG_AR_TRANS: Attagene TRANS-FACTORIAL HepG2 Assay for human Androgen Receptor (AR) (AID 2282973; active = hit-call score of the fitted dose curve at least 0.9, where 1 is the maximum). Conditions: HepG2 Attagene TRANS-FACTORIAL AR reporter transcription. The essentials: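 Readout is reporter transcript abundance, quantified by fluorescent RT-PCR products separated on capillary electrophoresis. Human HepG2 liver cells carried transiently transfected NR-Gal4 chimera plus GAL4-UAS reporter constructs and were dosed for 24 h; activity scored upward versus DMSO.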
Androgen receptor (Homo sapiens), sequence (P10275 whole entry, looked up, the tested form may be a part): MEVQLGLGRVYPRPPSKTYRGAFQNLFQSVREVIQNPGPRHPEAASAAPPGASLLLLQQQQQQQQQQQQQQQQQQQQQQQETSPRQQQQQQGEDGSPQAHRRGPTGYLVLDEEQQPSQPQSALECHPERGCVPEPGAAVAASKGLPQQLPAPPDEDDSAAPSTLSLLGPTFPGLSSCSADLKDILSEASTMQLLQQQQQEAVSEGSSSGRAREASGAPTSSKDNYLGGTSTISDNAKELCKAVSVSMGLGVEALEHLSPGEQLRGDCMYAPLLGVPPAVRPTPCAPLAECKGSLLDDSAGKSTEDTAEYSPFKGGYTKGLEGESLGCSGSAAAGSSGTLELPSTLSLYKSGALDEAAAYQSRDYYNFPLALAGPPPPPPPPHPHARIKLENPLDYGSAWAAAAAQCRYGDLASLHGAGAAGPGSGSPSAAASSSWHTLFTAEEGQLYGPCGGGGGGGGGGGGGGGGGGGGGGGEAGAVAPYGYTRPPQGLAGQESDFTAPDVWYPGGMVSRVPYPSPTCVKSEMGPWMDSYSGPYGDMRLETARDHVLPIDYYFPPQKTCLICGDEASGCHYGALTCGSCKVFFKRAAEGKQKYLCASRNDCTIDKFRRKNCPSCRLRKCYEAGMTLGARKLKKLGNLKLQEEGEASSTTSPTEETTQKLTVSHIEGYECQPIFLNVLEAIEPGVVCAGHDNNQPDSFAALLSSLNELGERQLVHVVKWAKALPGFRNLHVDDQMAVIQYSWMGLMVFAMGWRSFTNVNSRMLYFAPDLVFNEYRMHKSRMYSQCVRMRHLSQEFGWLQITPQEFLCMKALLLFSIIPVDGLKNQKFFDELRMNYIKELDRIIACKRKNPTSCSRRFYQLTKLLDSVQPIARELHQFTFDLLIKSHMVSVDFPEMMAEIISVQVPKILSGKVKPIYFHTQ

A short description of assay [16]: ATG_GAL4_TRANS: Attagene TRANS-FACTORIAL HepG2 Assay for GAL4 (Internal Marker) (AID 2282976; active = hit-call score of the fitted dose curve at least 0.9, where 1 is the maximum). Conditions: HepG2 Attagene TRANS GAL4 internal marker reporter. The essentials:
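RT-PCR/capillary electrophoresis readout of reporter mRNA. HepG2, transient MRTU transfection (GAL4-UAS reporters), 24 h compound exposure. Background-control endpoint, positive direction vs DMSO baseline.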

Assay [17] is described as follows: ATG_VDRE_CIS: Attagene CIS-FACTORIAL HepG2 Assay for human Vitamin D Receptor Element (VDRE) (AID 2282968). The conditions noted are these: HepG2 VDRE cis-reporter transcription, actives raise or lower the signal. The essentials:
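Transfected HepG2 reporter cells, chemical treatment 24 h. RNA isolated, cDNA amplified with reporter-specific primers, products analysed by capillary electrophoresis. Endpoint fitted in both directions versus DMSO.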

Assay [18] has as its target Nuclear receptor subfamily 1 group I member 3 (Homo sapiens) (UniProt Q14994). Description: ATG_CAR_TRANS: Attagene TRANS-FACTORIAL HepG2 Assay for human Constitutive Androstane Receptor (CAR) (AID 2282969; active = hit-call score of the fitted dose curve at least 0.9, where 1 is the maximum;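 also: activators raise reporter mRNA above DMSO so AC50 marks induction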). Conditions: HepG2 Attagene TRANS-FACTORIAL CAR reporter. The essentials:
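Steps: transient transfection of HepG2 with multiple GAL4-UAS reporter units; 24 h compound incubation; RNA isolation, RT-PCR, 6-FAM primer extension, HpaI digest; capillary electrophoresis. Gain-of-signal relative to DMSO negative control.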

Oxysterols receptor LXR-beta (Homo sapiens), sequence (P55055 whole entry, looked up, the tested form may be a part): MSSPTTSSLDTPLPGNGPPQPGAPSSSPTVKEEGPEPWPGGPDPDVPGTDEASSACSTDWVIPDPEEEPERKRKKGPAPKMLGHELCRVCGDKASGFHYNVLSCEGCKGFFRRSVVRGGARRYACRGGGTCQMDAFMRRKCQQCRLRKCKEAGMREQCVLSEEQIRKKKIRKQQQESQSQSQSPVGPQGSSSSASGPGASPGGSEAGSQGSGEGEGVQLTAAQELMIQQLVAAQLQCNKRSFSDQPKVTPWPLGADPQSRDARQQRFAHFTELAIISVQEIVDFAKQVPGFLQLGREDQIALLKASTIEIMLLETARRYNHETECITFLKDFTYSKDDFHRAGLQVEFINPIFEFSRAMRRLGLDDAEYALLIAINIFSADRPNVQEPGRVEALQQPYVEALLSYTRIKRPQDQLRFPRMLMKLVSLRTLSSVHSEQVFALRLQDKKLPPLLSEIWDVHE
Oxysterols receptor LXR-alpha (Homo sapiens), sequence (Q13133 whole entry, looked up, the tested form may be a part): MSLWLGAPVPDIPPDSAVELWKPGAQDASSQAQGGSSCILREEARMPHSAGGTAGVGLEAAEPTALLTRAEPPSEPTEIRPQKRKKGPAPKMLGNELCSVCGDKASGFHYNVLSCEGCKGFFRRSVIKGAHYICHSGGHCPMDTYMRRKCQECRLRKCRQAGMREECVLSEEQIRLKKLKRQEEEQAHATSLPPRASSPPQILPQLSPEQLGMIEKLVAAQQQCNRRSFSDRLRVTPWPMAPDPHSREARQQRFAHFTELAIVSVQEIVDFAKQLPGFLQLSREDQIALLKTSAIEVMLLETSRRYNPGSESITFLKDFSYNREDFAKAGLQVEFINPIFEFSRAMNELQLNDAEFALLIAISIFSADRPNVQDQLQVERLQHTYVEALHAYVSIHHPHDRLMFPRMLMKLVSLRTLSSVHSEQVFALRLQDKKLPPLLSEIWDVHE
Signal transducer and activator of transcription 3 (Homo sapiens), sequence (P40763 whole entry, looked up): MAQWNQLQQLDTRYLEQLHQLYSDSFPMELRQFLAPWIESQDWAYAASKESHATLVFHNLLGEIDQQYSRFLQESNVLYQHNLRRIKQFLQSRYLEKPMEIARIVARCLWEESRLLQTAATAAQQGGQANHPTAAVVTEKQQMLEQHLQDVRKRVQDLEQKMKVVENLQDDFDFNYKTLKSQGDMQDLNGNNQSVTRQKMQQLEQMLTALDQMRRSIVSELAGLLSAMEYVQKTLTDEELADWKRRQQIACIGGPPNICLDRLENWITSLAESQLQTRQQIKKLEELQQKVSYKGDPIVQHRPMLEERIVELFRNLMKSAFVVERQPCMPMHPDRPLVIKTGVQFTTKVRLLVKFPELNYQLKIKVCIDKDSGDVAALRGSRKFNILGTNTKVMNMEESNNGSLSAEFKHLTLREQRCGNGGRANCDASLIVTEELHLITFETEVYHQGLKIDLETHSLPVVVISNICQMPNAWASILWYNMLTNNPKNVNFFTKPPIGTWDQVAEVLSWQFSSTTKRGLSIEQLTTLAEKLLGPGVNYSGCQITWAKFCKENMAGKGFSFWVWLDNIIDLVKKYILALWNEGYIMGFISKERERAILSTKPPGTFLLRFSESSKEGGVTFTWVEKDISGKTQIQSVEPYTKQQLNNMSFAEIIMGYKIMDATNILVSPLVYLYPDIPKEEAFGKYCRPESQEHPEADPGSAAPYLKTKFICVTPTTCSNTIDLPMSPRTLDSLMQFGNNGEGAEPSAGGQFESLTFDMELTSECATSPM
Nuclear receptor subfamily 1 group I member 3 (Homo sapiens), sequence (Q14994 whole entry, looked up, the tested form may be a part): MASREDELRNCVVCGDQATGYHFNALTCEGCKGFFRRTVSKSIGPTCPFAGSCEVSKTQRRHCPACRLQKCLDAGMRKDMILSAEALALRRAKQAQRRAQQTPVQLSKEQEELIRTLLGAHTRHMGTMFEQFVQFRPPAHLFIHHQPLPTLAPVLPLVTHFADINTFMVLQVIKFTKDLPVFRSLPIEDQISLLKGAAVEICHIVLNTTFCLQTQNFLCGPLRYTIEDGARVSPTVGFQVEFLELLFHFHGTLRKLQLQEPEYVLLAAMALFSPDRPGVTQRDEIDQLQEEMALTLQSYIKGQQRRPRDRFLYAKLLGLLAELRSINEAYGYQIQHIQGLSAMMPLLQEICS
Transcription factor Sp1 (Homo sapiens), sequence (P08047 whole entry, looked up): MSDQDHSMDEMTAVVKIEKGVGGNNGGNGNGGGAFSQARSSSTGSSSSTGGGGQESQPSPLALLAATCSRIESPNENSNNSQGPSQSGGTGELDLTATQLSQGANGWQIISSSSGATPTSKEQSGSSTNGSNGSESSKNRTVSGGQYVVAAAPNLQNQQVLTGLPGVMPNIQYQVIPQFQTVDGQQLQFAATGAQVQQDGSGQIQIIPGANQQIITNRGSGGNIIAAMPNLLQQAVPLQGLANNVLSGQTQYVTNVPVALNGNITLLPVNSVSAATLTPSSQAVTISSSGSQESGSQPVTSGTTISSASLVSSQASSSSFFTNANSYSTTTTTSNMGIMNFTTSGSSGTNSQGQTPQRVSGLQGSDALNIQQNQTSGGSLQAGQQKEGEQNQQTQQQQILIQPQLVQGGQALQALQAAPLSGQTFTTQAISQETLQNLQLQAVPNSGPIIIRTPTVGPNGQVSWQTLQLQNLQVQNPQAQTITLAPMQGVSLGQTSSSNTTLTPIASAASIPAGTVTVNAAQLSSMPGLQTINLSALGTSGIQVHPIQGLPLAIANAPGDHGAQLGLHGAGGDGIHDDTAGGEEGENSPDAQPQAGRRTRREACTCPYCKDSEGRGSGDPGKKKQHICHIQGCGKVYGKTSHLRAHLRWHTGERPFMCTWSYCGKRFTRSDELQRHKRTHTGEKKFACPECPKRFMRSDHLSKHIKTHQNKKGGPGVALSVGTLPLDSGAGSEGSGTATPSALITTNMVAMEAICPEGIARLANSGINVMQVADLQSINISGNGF
X-box-binding protein 1 (Homo sapiens), sequence (P17861 whole entry, looked up, the tested form may be a part): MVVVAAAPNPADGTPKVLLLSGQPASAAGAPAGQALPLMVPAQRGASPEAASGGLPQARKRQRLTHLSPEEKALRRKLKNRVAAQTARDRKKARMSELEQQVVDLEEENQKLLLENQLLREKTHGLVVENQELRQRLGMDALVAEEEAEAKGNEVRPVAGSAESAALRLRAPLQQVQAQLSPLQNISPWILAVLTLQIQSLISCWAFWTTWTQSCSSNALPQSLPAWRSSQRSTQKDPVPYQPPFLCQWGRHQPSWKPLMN

In the case of `ClC(Cl)=C(Cl)C(Cl)=C(Cl)Cl`, the molecule was classed as inactive in assay [1], in assay [4], in assay [5], in assay [7], in assay [8] and in assay [9]. Also, the molecule was called inactive in [11], in [12], in [13] and in assay [14]. The AC50 is 160 µM (active) in assay [2], 156 µM (active) in assay [3], 40.4 µM (active) in [6] and 137 µM (active) in assay [10].
For the molecule `CCC(=O)C(CC(C)N(C)C)(c1ccccc1)c1ccccc1` (stereo not drawn), the call in assay [1], in assay [2], in [4], in [6], in [7] and in [8] was inactive. Further, the outcome in assay [9], in assay [10], in assay [15], in [11], in [12] and in [13] was inactive. Moreover, in [14], the outcome was inactive. Moreover, the AC50 in assay [3] was 14.2 µM (active).
For the molecule `Cc1ccccc1N`, the outcome in [1], in [2], in [3], in [4], in assay [5] and in assay [6] was inactive. The molecule was called inactive in assay [7], in [8], in [10], in assay [11], in assay [16] and in [14].
Turning to `C[C@H]1CCCC(=O)CCC/C=C/c2cc(O)cc(O)c2C(=O)O1`, the outcome in assay [1], in assay [2], in [3], in assay [4], in assay [5] and in [6] was inactive. Besides, the molecule was classed as inactive in assay [7], in assay [8], in assay [10], in [15] and in [13].
In the case of `Oc1ccc(-c2ccccc2)cc1`, the AC50 in assay [1] was 145 µM (active); in assay [2], 147 µM (active); in assay [17], 83.2 µM (active); in [10] it was 69.4 µM (active). For the same molecule, the call in [3], in assay [4], in assay [6], in assay [7], in assay [8] and in assay [12] was inactive.
As to `CC12CC1(C)C(=O)N(c1cc(Cl)cc(Cl)c1)C2=O` (stereo not drawn), the molecule was called inactive in assay [1], in [2], in assay [3], in assay [4], in [6] and in [7]. The call in assay [8], in assay [17], in assay [18], in [10], in assay [15] and in assay [11] was inactive. Besides, the molecule was classed as inactive in [16], in assay [12], in assay [13] and in assay [14]. For the same molecule, in assay [17], the AC50 was 8.04 µM (active).

Values taken from PubChem BioAssay (EPA / NIEHS).
